Measured values from PubChem BioAssay.
Calls of active or inactive are those of the source.

Tests used:
[1] = compound effects on lung adenocarcinoma cell viability – A549, calcein-AM fluorescence, 48 h, basal, profiling panel (AID 1162); conditions: higher = more signal
[2] = compound effects on differentiated 3T3-L1 adipocyte viability – cell-based, 3T3-L1 adipocytes, calcein-AM fluorescence, 48 h, basal, profiling panel (AID 1163); conditions: 3T3-L1 adipocytes viability, higher = more signal
[3] = compound effects on hepatocellular carcinoma cell viability – HepG2, calcein-AM fluorescence, 48 h, basal, profiling panel (AID 1164); conditions: higher = more signal
[4] = compound effects on multiple myeloma cell viability – MM1S, calcein-AM fluorescence, 48 h, basal, profiling panel (AID 1165); conditions: higher = more signal
[5] = calcein-AM signal in unstimulated myeloma cells – cell-based, calcein-AM fluorescence, 48 h, PK04 Diversity Set, profiling panel (AID 1166); conditions: RPMI8226 myeloma viability, higher = more signal;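 also: cells grown under basal conditions without added stimulus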
[6] = JC-1 mitochondrial signal, unstimulated HepG2 cells – cell-based, JC-1 fluorescence, 24 h, 100 nL compound, profiling panel (AID 1167); conditions: HepG2 mitochondrial potential, higher = more signal
[7] = JC-1 mitochondrial signal, unstimulated adipocytes – cell-based, JC-1 fluorescence, 3T3-L1 adipocytes, 24 h, 100 nL compound, profiling panel (AID 1168); conditions: JC-1 mitochondrial fluorescence, higher = more signal, called active from +8 up or from −8 down
[8] = JC-1 mitochondrial signal, unstimulated myeloma cells – cell-based, JC-1 fluorescence, RPMI8226, 24 h, 100 nL compound, profiling panel (AID 1169); conditions: JC-1 mitochondrial potential fluorescence, higher = more signal
[9] = JC-1 mitochondrial signal, unstimulated MM1S myeloma – cell-based, JC-1 fluorescence, 24 h, 100 nL compound, profiling panel (AID 1170); conditions: MM1S mitochondrial potential, higher = more signal
[10] = resazurin metabolic signal in A549 cells – cell-based, resazurin fluorescence, 24 h, PK04 Diversity Set, profiling panel (AID 1171); conditions: A549 viability, higher = more signal, called active from +8 up or from −8 down
Also: test concentration not given here.

SMILES	z-score [1]	z-score [2]	z-score [3]	z-score [4]	z-score [5]	z-score [6]	z-score [7]	z-score [8]	z-score [9]	z-score [10]
C[C@H]1C2[C@H](Cc3ccccc3)NC(=O)[C@]23C(=O)N[C@H](Cc2ccccc2)C(=O)N[C@@H](Cc2ccccc2)C(=O)NC/C=C\C/C=C/C3[C@@H]2O[C@]12C (stereo not given in full)	0.373	0.353	0.0599	-0.442	-1.35	1.24	0.4 (inactive)	-0.52	0.29	0.276 (inactive)
CCCC=C(CCC)[C@@H](NS(=O)(=O)c1ccc(-c2ccccc2)cc1)c1ccc(C(=O)OC)cc1	-1.34	0.906	-1.52	-1.18	-2.93	-4.34	0.0846 (inactive)	0.326	-1.78	1.35 (inactive)
CO[C@H]1COC(=O)[C@@H](Cc2ccccc2)NC(=O)[C@@H](C)COC(=O)CC=C[C@@H]1C	0.899	0.172	0.662	0.221	0.373	0.606	0.0117 (inactive)	0.175	0.662	1.2 (inactive)
CC(C)NC(=O)[C@@]1(Cc2ccccc2I)c2ccccc2C(=O)N(C2CCCCC2)[C@H]1c1ccc(CO)cc1	0.377	0.967	-0.476	-0.533	-3.89	1.54	-0.68 (inactive)	-0.941	-1.36	0.778 (inactive)
CCOC(=O)C[C@H]1[C@H](OC(=O)c2ccccc2-c2ccccc2)[C@@H](NC(=O)c2ccc(-c3ccccc3)cc2)c2cc(OCCCO)ccc2N1C(=O)Cc1ccc(OC)cc1	-0.183	-0.367	0.29	0.0542	-0.997	0.181	-0.421 (inactive)	-0.616	0.103	0.0911 (inactive)
C=CCN1C(=O)[C@@]2(Cc3ccccc3)N=C(c3ccc(OCCCO)cc3)O[C@H]2c2ccccc21	-1.38	1.56	-1.82	-2.95	-3.94	-2.07	1.58 (inactive)	-1.11	-2.14	-1.36 (inactive)
Cc1ccc(S(=O)(=O)N[C@H]2COC(=O)CC=C[C@H](C)COC(=O)N[C@@H](C)C(=O)CC=C[C@@H]2C)cc1	-0.235	0.538	0.984	0.399	-0.558	1.27	0.946 (inactive)	-0.614	0.809	0.333 (inactive)
C=C(COC)/C(=C/C[C@@H](OC(C)=O)c1cccc(OCCO)c1)c1cc(C(=O)OC)ccc1OC	1.1	-0.412	0.409	-1.29	0.0922	3.3	1.2 (inactive)	0.127	-0.466	1.49 (inactive)
COc1ccc(CCNC(=O)[C@@]2(c3ccc([N+](=O)[O-])cc3)CC(=O)N(C(C)C)[C@@H]2c2ccc(CO)cc2)cc1	0.755	1.52	-0.627	0.701	0.159	-0.0592	-0.209 (inactive)	1.05	0.323	0.1 (inactive)
CCCN1C(=O)[C@@]2(CCS(=O)(=O)c3ccccc3)N=C(c3ccc(OCCCO)cc3)O[C@H]2c2ccccc21	-1.3	2.41	-0.64	-0.454	-3.68	0.241	0.535 (inactive)	-1.31	-0.148	-1.33 (inactive)
CO[C@H]1O[C@H](CO)[C@@H](OC(=O)CCc2ccccc2)[C@@H]2OC(=O)[C@H](Cc3cccc(Br)c3)C/C=C/C[C@@H](Cc3cccc(Br)c3)C(=O)O[C@@H]12	1.28	1.22	2.26	1.15	1.6	1.01	1.6 (inactive)	-0.359	1.18	0.844 (inactive)
CO[C@H]1COC(=O)[C@@H](C)COC(=O)[C@H](Cc2ccccc2)NC(=O)CC=C[C@H]1C	-0.0475	0.838	0.53	-0.0069	-0.602	0.756	0.906 (inactive)	0.25	0.877	0.733 (inactive)
COC(=O)C(CC#Cc1ccc2c(c1)[C@]1(C(=O)N2)[C@H](C(=O)N2CCCCCCC2)[C@H]2C(=O)O[C@H](c3ccccc3)[C@H](c3ccccc3)N2[C@@H]1c1ccc(O)cc1)C(=O)OC	0.654	1.27	0.294	-1.25	-0.248	-0.21	-0.0509 (inactive)	0.145	-1.15	-0.429 (inactive)
CC(C)CN1C(=O)[C@@]2(Cc3ccccc31)c1ccccc1C(=O)N(C1CCCCC1)[C@H]2c1ccc(CO)cc1	0.572	1.86	0.502	0.845	-0.0832	-0.178	0.938 (inactive)	-0.6	0.00808	0.148 (inactive)
Cc1ccc(S(=O)(=O)N2[C@@H](c3ccccc3)C(C(=O)O)=CC[C@H]2c2ccccc2)cc1	-0.0225	-0.426	-0.335	-0.107	-1.25	-0.923	-0.17 (inactive)	0.621	0.675	-1.08 (inactive)
CN1C(=O)C2C=CC(C(O)C3CC=CCC3)N(Nc3ccccc3)C2C1=O (stereo not given)	-0.653	-1.14	-0.661	0.228	-1.56	-0.965	-0.117 (inactive)	0.116	-0.608	-0.293 (inactive)
COC(=O)[C@@]1(Cc2ccccc2N=[N+]=[N-])N=C(c2ccc(OCCCO)cc2)O[C@H]1c1ccccc1CN=[N+]=[N-]	-2.82	0.128	-5.51	-3.55	-3.96	-1.98	1.69 (inactive)	-0.822	-2.91	-3.26 (inactive)
COCCOC(=O)N1C(=O)[C@@]2(c3cc(C#CCNC(N)=O)ccc31)[C@H](c1ccc(OCCO)cc1)N1[C@H](c3ccccc3)[C@H](c3ccccc3)OC(=O)[C@H]1[C@@H]2C(=O)Nc1nc2ccccc2s1	0.556	1.49	-0.801	-0.139	-0.138	-3.18	2.96 (inactive)	-0.964	-1.56	0.708 (inactive)
C=CC[C@@]12N=C(c3ccc(OCCCO)cc3)O[C@@H]1c1ccccc1CN(Cc1ccccc1)C2=O	-0.843	2.38	-1.92	-3.46	-4.51	0.0441	-0.218 (inactive)	-1.36	-1.45	-1.9 (inactive)
O=C(CS)NCCCCCNC(=O)[C@H]1C[C@H]2C(=O)N3CCC[C@H]3C(=O)N2[C@H]1c1ccc(O)cc1	0.931	-0.172	-0.0292	0.965	-0.0858	1.89	0.797 (inactive)	0.34	-0.235	0.641 (inactive)
C=CC[C@]1(C(=O)N2CCCCC2)N=C(c2ccc(OCCCO)cc2)O[C@H]1c1ccccc1N=[N+]=[N-]	-0.871	1.65	-0.715	-1.56	-2.55	0.654	0.866 (inactive)	-1.17	-0.511	-1.19 (inactive)
CC(c1ccccc1)C(O)C1C=CC2C(=O)N(C)C(=O)C2N1N(c1ccccc1)c1ccccc1 (stereo not given)	-0.279	-1.94	0.919	0.455	0.427	-0.288	-1.37 (inactive)	-0.17	-0.939	-0.346 (inactive)
CCCNC(=O)[C@@]1(Sc2ccc(C)cc2)CC(=O)N(Cc2ccccc2Cl)[C@@H]1c1ccc(CO)cc1	0.648	2.79	-0.597	0.189	0.154	0.00317	0.0754 (inactive)	0.653	0.368	0.644 (inactive)
COc1ccc([Si](C)(C)[C@@H]2[C@@H](CCO)O[C@]3(C(=O)N(Cc4ccccc4)c4ccccc43)[C@H]2C)cc1	-0.617	0.725	-0.495	-1.22	-2.05	2.34	0.358 (inactive)	-0.181	0.849	-1.69 (inactive)
Cc1ccc(S[C@]2(C(=O)O)CC(=O)N(Cc3ccccc3)[C@@H]2c2ccc(CO)cc2)cc1	0.633	-0.671	-0.18	-0.476	0.607	0.536	0.923 (inactive)	0.118	-0.418	0.477 (inactive)
COc1ccc([C@H]2C[C@H]3C(Br)=C[C@]2(OC)C(=O)[C@]32CO2)cc1	-0.909	-0.105	-1.19	-2.1	-0.393	-2.15	-0.414 (inactive)	-1.07	-0.717	0.596 (inactive)
COC(=O)C[C@H]1O[C@]2(C(=O)N(C)c3ccccc32)[C@@H](C)[C@@H]1[Si](C)(C)c1ccc(OC)cc1	-0.437	2.54	-0.125	-0.128	-2.98	0.441	1.24 (inactive)	-0.636	1.05	-0.767 (inactive)
COCCCNC(=O)[C@@]1(c2ccc([N+](=O)[O-])cc2)CC(=O)N(C2CCCCC2)[C@@H]1c1ccc(CO)cc1	0.286	0.0134	0.366	-0.214	-0.0968	0.437	-0.605 (inactive)	0.00327	0.509	0.902 (inactive)
